# In the supplement of paper PMC8728848:
# Only a selection was taken, and the strongest signals are over-represented in it overall.
# Experiments:
# Test in all cases: glycan array binding signal (z-score within array); higher = stronger binding
# Conditions in all cases: glycan notation: IUPAC condensed, linker removed; mutation: F335Y
# [1] = biological target: Fuc(a1-2)Gal(b1-3)GalNAc(b1-3)Gal
# How it was run: (§1)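 Glycan array binding is given as a within-array Z-score, which can be read as non-binding when negative. The arrays, 3228 of them, came from the Consortium for Functional Glycomics database and were retained only where the protein sequence was available. Z-scores were averaged across arrays of the same protein sequence at different concentrations or buffers and across linkers.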
# [2] = biological target: Fuc(a1-2)Gal(b1-3)GalNAc(b1-4)[Neu5Ac(a2-3)]Gal(b1-4)Glc
# How it was run: as §1
# [3] = biological target: Fuc(a1-3)[Gal(b1-4)]GlcNAc(b1-4)Gal(b1-4)[Fuc(a1-3)]GlcNAc
# How it was run: as §1
# [4] = biological target: Gal(a1-6)Glc
# How it was run: as §1
# [5] = biological target: Gal(b1-3)[GlcNAc(b1-6)]GalNAc
# How it was run: as §1
# [6] = biological target: Gal(b1-4)GlcNAc(b1-3)GalNAc
# How it was run: as §1
# [7] = biological target: Gal6S(b1-4)Glc6S
# How it was run: as §1
# [8] = biological target: GlcNAc(b1-2)Gal(b1-3)GalNAc
# How it was run: as §1
# [9] = biological target: GlcNAc(b1-3)Gal
# How it was run: as §1
# [10] = biological target: GlcNAc(b1-3)GalNAc
# How it was run: as §1
# [11] = biological target: GlcNAc(b1-3)Man
# How it was run: as §1
# [12] = biological target: Man(a1-2)Man(a1-2)Man(a1-6)[Man(a1-3)]Man
# How it was run: as §1
# [13] = biological target: Man(a1-2)Man(a1-3)[Man(a1-2)Man(a1-6)]Man
# How it was run: as §1
# [14] = biological target: Man(a1-2)Man(a1-3)[Man(a1-2)Man(a1-6)]Man(a1-6)[Man(a1-2)Man(a1-2)Man(a1-3)]Man
# How it was run: as §1
# [15] = biological target: Man(a1-2)Man(a1-6)[Man(a1-3)]Man(a1-6)[Man(a1-2)Man(a1-2)Man(a1-3)]Man(b1-4)GlcNAc(b1-4)GlcNAc
# How it was run: as §1
# [16] = biological target: Man(a1-3)[Man(a1-6)]Man(a1-6)[Man(a1-2)Man(a1-3)]Man(b1-4)GlcNAc(b1-4)GlcNAc
# How it was run: as §1
# [17] = biological target: Man(a1-3)[Man(a1-6)]Man(a1-6)[Man(a1-3)]Man
# How it was run: as §1
# [18] = biological target: Neu5Ac(a2-3)Gal(b1-3)GalNAc
# How it was run: as §1
# [19] = biological target: Neu5Ac(a2-3)Gal(b1-4)GlcNAc(b1-6)[Neu5Ac(a2-3)Gal(b1-3)]GalNAc
# How it was run: as §1
# [20] = biological target: Neu5Ac(a2-6)Gal(b1-4)GlcNAc(b1-3)Gal(b1-4)[Fuc(a1-3)]GlcNAc(b1-3)Gal(b1-4)[Fuc(a1-3)]GlcNAc
# How it was run: as §1
binder,measurement,setting,value
Surfactant Protein D (Human); Neck + Carbohydrate Recognition Domain (NCRD) (Homo sapiens) (protein) MLLFLLSALVLLTQPLGYLEAEMKTYSHRTMPSACTLVMCSSVESGLPGRDRDGREGPRGEKGDPGLPGAAGQAGMPGQAGPVGPKGDNGSVGEPGPKGDTGPSGPPGPPGVPGPAGREGALGKQGNIGPQGKPGPKGEAGPKGEVGAPGMQGSAGARGLAGPKGERGVPGERGVPGNTGAAGSAGAMGPQGSPGARGPPGLKGDKGIPGDKGAKGESGLPDVASLRQQVEALQGQVQHLQAAFSQYKKVELFPNGQSVGEKIFKTAQFVKPFTEAQLLCTQAGGQLASPRSAAENAALQQLVVAKNEAAFLSMTDSKTEGKFTYPTGESLVYSNWAPGEPNDDGGSEDCVEIYTNGKWNDRACGEKRLVVCEF,glycan array binding signal (z-score),[1],-0.184
same,glycan array binding signal (z-score),[2],-0.189
same,glycan array binding signal (z-score),[3],-0.183
same,glycan array binding signal (z-score),[4],-0.189
same,glycan array binding signal (z-score),[5],-0.185
same,glycan array binding signal (z-score),[6],-0.191
same,glycan array binding signal (z-score),[7],-0.187
same,glycan array binding signal (z-score),[8],-0.189
same,glycan array binding signal (z-score),[9],-0.18
same,glycan array binding signal (z-score),[10],-0.193
same,glycan array binding signal (z-score),[11],-0.187
same,glycan array binding signal (z-score),[12],5.87
same,glycan array binding signal (z-score),[13],7.66
same,glycan array binding signal (z-score),[14],7.37
same,glycan array binding signal (z-score),[15],5.84
same,glycan array binding signal (z-score),[16],7.18
same,glycan array binding signal (z-score),[17],3.93
same,glycan array binding signal (z-score),[18],-0.19
same,glycan array binding signal (z-score),[19],-0.178
same,glycan array binding signal (z-score),[20],-0.122
